Assay results reported in PubChem BioAssay (NCI).
This is part of a sample that, as a whole, favours compounds with a hit. Of some 83,000 tested, about 20% had one in any assay.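 Step 1: grow cells in 96-well plates. Step 2: add test compound at a single concentration. Step 3: incubate 48 h. Step 4: record percent growth.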 Activity calls are given as the source filed them. Rule for the calls: active = growth percent below 10; inactive = the rest.

What was measured:
Assay in all cases: NCI-60 one-dose screen, 48 h (100 = growth as untreated, 0 = no growth, -100 = all killed)
Details in all cases: 10 µM unless noted
SK-MEL-2 melanoma = test system: SK-MEL-2 melanoma
EKVX NSCLC = test system: EKVX NSCLC
SN12C renal = test system: SN12C renal
UO-31 renal = test system: UO-31 renal
TK-10 renal = test system: TK-10 renal
ACHN renal = test system: ACHN renal
A498 renal = test system: A498 renal
CCRF-CEM leukemia = test system: CCRF-CEM leukemia
MOLT-4 leukemia = test system: MOLT-4 leukemia
SR leukemia = test system: SR leukemia

Measured: growth

Oc1c(CCl)cc(Cl)cc1Cc1cc(Cl)cc(Cc2cc(Cl)cc(CCl)c2O)c1O
inactive: EKVX NSCLC 21% | UO-31 renal 32% | TK-10 renal 17.7% | ACHN renal 22.7% | CCRF-CEM leukemia 13.5% | MOLT-4 leukemia 21% | SR leukemia 40.8%
active: SK-MEL-2 melanoma -16.6% | SN12C renal 8.92% | A498 renal -4.67%

CCOC(=O)c1c(C)nc2c(c1N)/C(=C/c1cccs1)C(=O)N2Cc1ccccc1
active: SR leukemia 9.76%
inactive: SK-MEL-2 melanoma 60% | EKVX NSCLC 82% | SN12C renal 73.2% | UO-31 renal 45.6% | TK-10 renal 90.1% | ACHN renal 79.7% | A498 renal 70.2% | CCRF-CEM leukemia 29.8% | MOLT-4 leukemia 18.8%

COc1ccc(-c2[nH]c3ccc(OC)cc3c2C=C(C#N)C#N)cc1
active: SR leukemia -3.05%
inactive: SK-MEL-2 melanoma 34.3% | EKVX NSCLC 36.5% | SN12C renal 63.1% | UO-31 renal 50.1% | TK-10 renal 70.4% | ACHN renal 63.9% | A498 renal 52.6% | CCRF-CEM leukemia 11.1% | MOLT-4 leukemia 27.3%

Cc1c(O)c(=O)ccn1-c1nc2ccccc2s1
inactive: SK-MEL-2 melanoma 90.5% | EKVX NSCLC 45.3% | SN12C renal 98.9% | UO-31 renal 47.6% | TK-10 renal 91.2% | ACHN renal 60.6% | A498 renal 95.8% | CCRF-CEM leukemia 82.7% | MOLT-4 leukemia 103% | SR leukemia 91.3%

Cc1cc2ccccc2c[n+]1CC(=O)c1ccc(-c2ccccc2)cc1
inactive: SK-MEL-2 melanoma 84.3% | EKVX NSCLC 54.8% | SN12C renal 55.4% | UO-31 renal 61.5% | TK-10 renal 68.5% | ACHN renal 79.4% | A498 renal 56.5% | CCRF-CEM leukemia 53.4% | MOLT-4 leukemia 49.3% | SR leukemia 54.7%

COc1ccc(Nc2nc(SCC(C)C)nc(-c3ccc(F)cc3)c2C#N)cc1
inactive: SK-MEL-2 melanoma 72.4% | EKVX NSCLC 69.4% | SN12C renal 85.9% | UO-31 renal 68.9% | TK-10 renal 92.1% | ACHN renal 72% | A498 renal 30.7% | CCRF-CEM leukemia 33.3% | MOLT-4 leukemia 57.2% | SR leukemia 20.1%

S=C(Nc1ccc(Cl)cc1)c1ccccn1
inactive: SK-MEL-2 melanoma 92.1% | EKVX NSCLC 87.9% | SN12C renal 99.3% | UO-31 renal 71.5% | TK-10 renal 110% | ACHN renal 99% | A498 renal 69.2% | CCRF-CEM leukemia 99.4% | MOLT-4 leukemia 101% | SR leukemia 102%

O=C(O)c1cn(C2CC2)c2cc(N3CCN(Cc4nnc(Nc5ccccc5)o4)CC3)c(F)cc2c1=O
inactive: SK-MEL-2 melanoma 101% | EKVX NSCLC 103% | SN12C renal 109% | UO-31 renal 92.5% | TK-10 renal 112% | ACHN renal 103% | A498 renal 92.2% | CCRF-CEM leukemia 92% | MOLT-4 leukemia 98.5% | SR leukemia 97.7%

O=C1Nc2ccc(Cl)cc2/C1=N/c1nc(-c2ccc(Cl)cc2)cs1
active: SK-MEL-2 melanoma -2.56% | TK-10 renal -15.5% | A498 renal -2.57% | CCRF-CEM leukemia 8.26% | MOLT-4 leukemia 2.22% | SR leukemia 3.05%
inactive: EKVX NSCLC 25.6% | SN12C renal 17.3% | UO-31 renal 24.6% | ACHN renal 11.9%

C#C[C@@]1(O)[C@@H](CO)O[C@@H](n2cc(-c3ccco3)c3c(N)ncnc32)[C@@H]1O
inactive: SK-MEL-2 melanoma 84.3% | EKVX NSCLC 67.3% | SN12C renal 71.8% | UO-31 renal 36.5% | TK-10 renal 69.1% | ACHN renal 90.2% | A498 renal 54.6% | CCRF-CEM leukemia 86.9% | MOLT-4 leukemia 32.8% | SR leukemia 94.4%

N#CC1C(c2ccc(Cl)cc2)=Nc2c(c(-c3ccccc3)nn2-c2ccccc2)C12C(=O)Nc1ccc(Cl)cc12 (stereo not given)
inactive: SK-MEL-2 melanoma 71.3% | EKVX NSCLC 40.1% | SN12C renal 60.2% | UO-31 renal 22.6% | TK-10 renal 47.8% | ACHN renal 36.6% | A498 renal 60.3% | CCRF-CEM leukemia 19.2% | MOLT-4 leukemia 15.3% | SR leukemia 36.5%

OCCNc1nc(NCCO)nc(Nc2ccc(C3=NN(c4cc(Cl)cc(Cl)c4)C(c4ccccc4)C3)cc2)n1 (stereo not given)
inactive: SK-MEL-2 melanoma 40.4% | EKVX NSCLC 59.4% | SN12C renal 55% | UO-31 renal 56.9% | TK-10 renal 74.1% | ACHN renal 42.2% | A498 renal 85.1% | CCRF-CEM leukemia 24.3% | MOLT-4 leukemia 20.5%
active: SR leukemia 5.4%

Cc1ccc(C2=N[C@H]3CCC[C@@H]3N(c3ccccc3)C(C(Cl)Cl)=N2)cc1
inactive: SK-MEL-2 melanoma 96.8% | EKVX NSCLC 98.4% | SN12C renal 107% | UO-31 renal 81.9% | TK-10 renal 100% | ACHN renal 98% | A498 renal 112% | CCRF-CEM leukemia 96.4% | MOLT-4 leukemia 94.3% | SR leukemia 95.8%

C=C(C)[C@@H]1CC[C@]2(C(=O)OCCCC[P+](c3ccccc3)(c3ccccc3)c3ccccc3)CC[C@]3(C)[C@H](CC[C@@H]4[C@@]5(C)CC[C@H](OC(=O)C(Cl)Cl)C(C)(C)[C@@H]5CC[C@]43C)[C@@H]12
active: SK-MEL-2 melanoma -67.5% | EKVX NSCLC -13.3% | SN12C renal -62.2% | UO-31 renal -51% | TK-10 renal -36.2% | ACHN renal -39.6% | A498 renal -58.9% | CCRF-CEM leukemia 0.798% | MOLT-4 leukemia -45% | SR leukemia -34%
